A selection: hits, their analogues and other compounds. The true share with any hit is near 2.4%.
POLK inh – qHTS for Inhibitors of Polymerase Kappa | purified Pol kappa, fluorescent DNA synthesis assay, 10 min | Potency, µM (doses to about 107 µM), hits mostly inhibitors | actives 0.53% (n = 400,000) | DNA polymerase kappa (Homo sapiens), Q9UBT6 | AID 588579, 2011
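Readout: fluorescence, taken kinetically at 0 and 10 min. Conditions: 10 nM Pol kappa, 15 min RT compound preincubation, 50 nM substrate final. Controls: enzyme-free buffer wells.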
POLH inh – qHTS for Inhibitors of Polymerase Eta | DNA polymerase eta (Homo sapiens), Q9Y253 | Potency, µM (highest dose often 114 µM), actives largely listed as inhibitors | recombinant Pol eta, fluorescent DNA replication assay | actives 1.2% (n = 390,000)
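Pol eta (10 nM) was preincubated with compounds for 15 min at room temperature, after which fluorescent replication substrate (50 nM final) was added to start the reaction. Fluorescence was read kinetically at 0 and 10 min.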
POLB inh – qHTS Assay for Inhibitors of DNA Polymerase Beta; actives 1.3% (n = 340,000); Pol beta primer extension/strand displacement, fluorescence kinetic; Potency, µM (doses to about 114 µM), most hits filed as inhibitors; P06746; AID 485314, 2010
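Homogeneous kinetic assay of primer extension and strand displacement by 10 nM Pol beta, preincubated 15 min at room temperature with compound before 50 nM substrate (final) was added. Read at 0 and 10 min; four-parameter Hill fit.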
TDP1 block – qHTS Assay for Inhibitors of Tyrosyl-DNA Phosphodiesterase (TDP1). Tyrosyl-DNA phosphodiesterase 1 (Homo sapiens), Q9NUW8. recombinant TDP1, AlphaScreen DNA substrate cleavage. Potency, µM (top dose mostly 130 µM), usual class: inhibitors. actives 0.28% (n = 350,000). AID 485290, 2010; further: nearly all actives have a fitted effect of over 40% in size
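Recombinant human Tdp1 (E. coli-expressed, 1 nM final) preincubated with compounds 15 min at room temperature, then 5'-biotin/3'-phosphotyrosine-FITC DNA substrate (15 nM final) added for 5 min. AlphaScreen beads (10 ug/ml final) added 10 min; cleavage lowers signal.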
POLI inh – qHTS for Inhibitors of Polymerase Iota | Potency, µM (doses to about 115 µM), most hits filed as inhibitors | DNA polymerase iota (Homo sapiens), Q9UNA4 | actives 1% (n = 390,000) | AID 588590, 2011 | Pol iota fluorescent replication assay, 10 min
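Pol iota at 10 nM preincubated 15 min with compounds at room temperature; reaction started with fluorescent substrate, 50 nM final. Fluorescence read kinetically at 0 and 10 min; buffer-only wells as negative control.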
FEN1 inh – qHTS Assay for the Inhibitors of Human Flap endonuclease 1 (FEN1); Potency, µM (doses to about 114 µM), usual class: inhibitors; AID 588795, 2011; P39748; actives 0.35% (n = 390,000); Recombinant FEN1 flap cleavage, fluorescence, 15 min; further: nearly all actives have a fitted effect of over 65% in size
Target sequence (P39748 whole entry, looked up): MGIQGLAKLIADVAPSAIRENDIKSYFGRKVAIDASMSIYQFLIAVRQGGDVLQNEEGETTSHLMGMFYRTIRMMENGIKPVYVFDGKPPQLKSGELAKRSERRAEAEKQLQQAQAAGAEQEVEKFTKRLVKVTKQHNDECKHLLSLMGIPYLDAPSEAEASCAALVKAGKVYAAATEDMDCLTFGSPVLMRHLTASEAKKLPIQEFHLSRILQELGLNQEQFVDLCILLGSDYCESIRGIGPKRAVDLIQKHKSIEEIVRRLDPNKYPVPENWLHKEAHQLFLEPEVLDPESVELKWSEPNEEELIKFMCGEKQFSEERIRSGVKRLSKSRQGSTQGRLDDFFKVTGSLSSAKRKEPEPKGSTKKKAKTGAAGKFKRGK
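FEN1 at 10 nM, compound pretreatment for 15 min (room temperature), 50 nM final substrate to initiate; endpoint reads at 0 and 15 min; DMSO-only plates used as vehicle background.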
Each line names hits and unclear results; the compound was inactive in the other large screens; ! = a repeat was not active. The call rests on the fitted dose curve; in most records, active means well fitted curve in the direction sought with a large enough effect; inconclusive means small, poorly fitted or top-dose-only effect, or another doubt; inactive means no such curve, though single readings can be large; an effect the other way counts as inactive or inconclusive.

COc1ccc(C(=O)Nc2ncnc3nc[nH]c23)cc1	none (no result: POLH inh, POLB inh, TDP1 block)
COC(=O)c1cc(O)cc(OC)c1C(=O)c1c(O)cc(C)cc1O	POLK inh inconclusive, POLH inh 35µM, POLB inh inconclusive, POLI inh 71µM (no result: TDP1 block)
O=C(CCc1ccccc1)NNC(=O)Nc1ccccc1	none
CN(C)c1ccc(/C=C2\CCc3cc(N)ccc32)cc1	none (no result: POLH inh, POLB inh, TDP1 block)
COc1cccc(/C=C/c2[nH]c(=O)[nH]c(=O)c2[N+](=O)[O-])c1O	POLH inh 50.1µM, POLI inh 11.2µM (no result: TDP1 block)
CCOc1ccc(-n2c(=S)sc3c(=O)[nH]c(SCC(=O)NCc4ccco4)nc32)cc1	POLH inh 56µM, POLB inh 35µM, POLI inh inconclusive
COc1ccc(S(=O)(=O)N2CCN(CC(=O)c3ccc(O)c(O)c3)CC2)cc1	POLK inh 31.6µM, POLH inh inconclusive, POLB inh inconclusive, POLI inh inconclusive
CC(=O)c1cccc(NC(=O)Cn2c(=O)oc3cc(S(=O)(=O)N4CCCC4)ccc32)c1	POLB inh 31.6µM!, POLI inh inconclusive
COc1ccc(OC)c(CCNC(=O)c2ccc3c(c2)c(C)c(C)n3Cc2ccccc2)c1	none
Nc1nc2c(nc(N3CCOCC3)n2COCCO)c(=O)[nH]1	none (no result: POLH inh, POLB inh, TDP1 block)
Cc1ccc(C)c(/C=C/C(=O)c2ccccc(=O)c2O)c1	POLH inh inconclusive, POLB inh inconclusive, POLI inh inconclusive
COc1ccc(C(=O)CSc2nc(C)cc(=O)[nH]2)cc1	none
CN(Cc1ccccc1)C(=O)c1ccc2c(c1)N(Cc1ccc(Cl)cc1)C(=O)c1ccccc1S2=O (configuration not stated)	none
O=C(CSc1c2c(nc3ccc(Cl)cc13)CCCC2)N1CCN(C(=O)c2ccco2)CC1	POLK inh inconclusive, POLI inh 20µM (no result: POLB inh, TDP1 block)
COc1ccc(C)cc1N1CC(C(=O)Nc2cccc(C(=O)NC3CC3)c2)CC1=O (configuration not stated)	none (no result: POLK inh, POLB inh, TDP1 block, POLI inh, FEN1 inh)
Cc1ccc(NS(=O)(=O)c2cc([N+](=O)[O-])ccc2NNC(=S)Nc2cccc(Cl)c2)c(C)c1	POLH inh 39.8µM, POLB inh inconclusive, FEN1 inh inconclusive
CC(=O)c1c(C)nc(-c2ccc(Cl)cc2)nc1N=CN(C)C	POLB inh 35.5µM
Cc1ccc(C)c(OCCC(=O)OCC(=O)N2c3ccccc3NC(=O)C2(C)C)c1	POLI inh inconclusive (no result: POLB inh)
Cc1ccc(-c2nc(-c3cc4cccc(OCc5cccc(F)c5)c4oc3=O)no2)cc1	POLH inh 35.5µM, POLB inh 35.5µM
COCCn1c(C)cc(C(=O)COC(=O)c2ccc3c(c2)NC(=O)CS3)c1C	POLH inh inconclusive
CCOC(=O)N/N=C1/C[C@@H](O)[C@@H](O)[C@@H]2[C@@H]3C(=O)N([C@@H](C)c4ccccc4)C(=O)[C@H]3CC[C@@H]12	none (no result: POLK inh, POLH inh, POLB inh, POLI inh, FEN1 inh)
CC1(C)C(=O)Nc2ccccc2N1C(=O)COC(=O)c1cccnc1	POLH inh inconclusive, POLI inh 28.2µM (no result: POLB inh)
O=C(N/N=C\C=C\c1ccc(Br)cc1)c1ccc2c(c1)OCO2	POLB inh 35µM, POLI inh inconclusive (no result: TDP1 block)
CC(=O)NC(CC(=O)OCC(=O)c1ccc(NC(=O)CC(C)C)cc1)c1ccccc1 (configuration not stated)	POLH inh inconclusive, TDP1 block 44.7µM, POLI inh inconclusive (no result: POLB inh)
COc1ccc(C)cc1-n1nnnc1SCC(=O)NC(=O)NCc1ccco1	POLK inh inconclusive, POLH inh 89µM, POLB inh 14µM, POLI inh 28µM
O=c1c(-c2ccc(Cl)cc2)nc2cnc(N3CCNCC3)nc2n1Cc1ccc(F)cc1	none (no result: POLH inh, POLB inh, TDP1 block, POLI inh, FEN1 inh)
CC(C)(C)c1cc(=O)n(-c2ccccc2)[nH]1	POLH inh inconclusive, POLB inh inconclusive, POLI inh 7.1µM
O=C(NCCc1ccc(Cl)cc1)c1ccc(Cn2c(=O)c3cccn3c3cccnc32)cc1	POLH inh inconclusive, POLB inh 11µM, POLI inh inconclusive
O=C(NCCc1ccccc1)C(=O)NCC(c1cccnc1)N1CCN(c2ccccc2)CC1 (configuration not stated)	none
O=S(=O)(Nc1ncnc2sc3c(c12)CCC3)c1ccc(Cl)s1	POLH inh 35.5µM, POLI inh inconclusive
Cc1cc2cc3c(cc2nc1SCC(=O)N1CCN(C(=O)c2ccco2)CC1)OCO3	POLB inh inconclusive, POLI inh 70.8µM
O=C(O)CCN1C(=O)C(=C2CCCCCC2)SC1=S	POLB inh inconclusive, POLI inh inconclusive
CN1C(=O)/C(=C\c2ccccc2OCc2ccccc2)SC1=S	none (no result: TDP1 block)
Cc1ccc2c(C(=O)CNc3nc(C)c(C)s3)c(C)[nH]c2c1	none (no result: POLH inh, POLB inh, TDP1 block)
O=[N+]([O-])c1ccc(O)c(C=Nc2ccc3nc(-c4ccccc4)[nH]c3c2)c1	POLH inh inconclusive, POLB inh 28µM
O=c1ccsn1Cc1ccccc1	POLI inh 25.1µM, FEN1 inh 56.2µM
O=C(CNC(=O)c1ccc2c(c1)OCO2)N/N=C/c1cc(Br)ccc1O	POLB inh 45µM
O=C(O)c1ccccc1Nc1cc(Cl)c2nonc2c1[N+](=O)[O-]	POLH inh 50µM, POLI inh 10µM
O=C(CSc1nnc(CNC(=O)c2c(F)cccc2F)o1)NCc1ccco1	POLH inh inconclusive, POLB inh 25µM, TDP1 block 50µM, POLI inh inconclusive
COc1ccc(NC(=O)Cn2c(=O)oc3cc(S(=O)(=O)N4CCCCCC4)ccc32)cc1OC	none
Cc1cc(C)cc(-n2c3nc4ccccc4nc3c3c(=O)n(Cc4ccco4)cnc32)c1	POLH inh inconclusive, POLB inh 35.5µM
CCCc1nn2c(=O)cc(COC(=O)c3ccc4c(c3)OCO4)nc2s1	none
COc1cc2nc(N3CCCN(C)CC3)nc(NC3CCNCC3)c2cc1OC	POLI inh inconclusive, FEN1 inh 25µM (no result: POLH inh, POLB inh, TDP1 block)
COc1cc(C2CC(=O)Nc3c2c(=O)n(C)c2ncnn32)cc(OC)c1OC (configuration not stated)	POLI inh 50µM
CC(C)(C)c1ccc(C(=O)N/C(=C\c2ccco2)C(=O)O)cc1	POLB inh inconclusive
CC(C)CC(=O)Nc1ccc(-c2nnn(CC(=O)NCc3ccco3)n2)cc1	POLB inh inconclusive, POLI inh 79.4µM
NC(=N\N=Cc1ccco1)/C(N)=N/N=Cc1ccco1	POLH inh 45µM, POLI inh inconclusive (no result: POLB inh, TDP1 block)
CCOc1ccc(CNC(=O)c2ccc(-c3nc(CSc4ccc(C)cc4)c(C)o3)cc2)cc1	none
